Results filed as inconclusive are left out. Active and inactive are the calls of the source. Unless noted, calls come from the whole dose curve; as a rule, active = well fitted curve in the direction sought with a large enough effect; inconclusive = small, poorly fitted or top-dose-only effect, or another doubt; inactive = no such curve, though single readings can be large; an effect the other way counts as inactive or inconclusive.
Experiments:
[1] = tested on: Zika virus NS2B-NS3 protease (linked construct); assay: Primary screen NINDS Rhodamine qHTS for Zika virus inhibitors (AID 1347160); note: potency is the fitted concentration of half-maximal effect; nearly all actives have a fitted effect of over 55% in size
Method in brief: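 Percent inhibition, normalized to uninhibited and enzyme-free controls, is fitted to a 4-parameter Hill equation. Fluorescence change comes from a 15-min cleavage of 1.5 microM bis-peptide Rhodamine110 substrate by 25 nM linked NS2B-NS3 at room temperature.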

[2] = OV-KATE Cancer Cell Toxicity qHTS against the NCATS CANVASS Library (AID 1347345); note: potency is the fitted concentration of half-maximal effect
Method in brief: (§1)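 Step one: seed 1000 cells per well. Step two: incubate 4 h. Step three: add test compounds in 11 concentrations. Step four: culture 72 h, then add CellTiter-Glo and record luminescence after 15min.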

[3] = HPAF-II Cancer Cell Toxicity qHTS against the NCATS CANVASS Library (AID 1347346); note: potency is the fitted concentration of half-maximal effect; nearly all actives have a fitted effect of over 55% in size
Method in brief: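 Luminescence from CellTiter-Glo, added after 72 h compound exposure and a 15 min room-temperature incubation, served as the viability readout. HPAF-II cells (1000/well) received an 11-point concentration series.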

[4] = UWB1.289 Cancer Cell Toxicity qHTS against the NCATS CANVASS Library (AID 1347347); note: potency is the fitted concentration of half-maximal effect; nearly all actives have a fitted effect of over 60% in size
Method in brief: as §1

[5] = OV-SAHO Cancer Cell Toxicity qHTS against the NCATS CANVASS Library (AID 1347348); note: potency is the fitted concentration of half-maximal effect; nearly all actives have a fitted effect of over 55% in size
Method in brief: as §1

[6] = Panc-1005 Cancer Cell Toxicity qHTS against the NCATS CANVASS Library (AID 1347349); note: potency is the fitted concentration of half-maximal effect; nearly all actives have a fitted effect of over 60% in size
Method in brief: as §1

[7] = SW1088 Cancer Cell Toxicity qHTS against the NCATS CANVASS Library (AID 1347350); note: potency is the fitted concentration of half-maximal effect; nearly all actives have a fitted effect of over 75% in size
Method in brief: as §1

[8] = COV-362 Cancer Cell Toxicity qHTS against the NCATS CANVASS Library (AID 1347352); note: potency is the fitted concentration of half-maximal effect
Method in brief: (§2)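 Luminescent ATP read-out (CellTiter-Glo, 15min at room temperature) measures survival after cells face an 11-point compound series for 72 hours at 37 degrees C/5% CO2.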

[9] = A2780 Cisplatin Sensitive Ovarian Cancer Cell Toxicity qHTS against the NCATS CANVASS Library (AID 1347353); note: potency is the fitted concentration of half-maximal effect; nearly all actives have a fitted effect of over 60% in size
Method in brief: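 Luminescent ATP content (ATPLite, 10 min at room temperature) served as the read-out after cells had been exposed to compounds for 72 hours at 37 °C. Dosing followed an 11-point concentration series.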

[10] = UWB1.289-WTBRCA1 Cancer Cell Toxicity qHTS against the NCATS CANVASS Library (AID 1347354); note: potency is the fitted concentration of half-maximal effect
Method in brief: as §2

[11] = HPAF-II 24hr Apoptosis Induction qHTS against the NCATS CANVASS Library (AID 1347356); note: 0% is about no effect
Method in brief: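 Luminescent caspase-3/7 signal (DEVD substrate, Caspase-Glo) served as read-out, taken 15 min after reagent addition to HPAF-II cells exposed 24 h to compounds.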

[12] = HEK293 18hr Apoptosis Induction qHTS against the NCATS CANVASS Library (AID 1347357); note: 0% is about no effect
Method in brief: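 Natural products applied to HEK293 for 18 hr; Caspase-Glo 3/7 readout.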

[13] = HEK293 24hr Apoptosis Induction qHTS against the NCATS CANVASS Library (AID 1347359); note: 0% is about no effect
Method in brief: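 HEK293 cells, 500 per well, exposed to an 11-point compound series for 24 hours at 37 degrees C. Caspase 3/7 activity read by Caspase-Glo luminescence (DEVD substrate) after 15 min at room temperature.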

[14] = tested on: NAD(P)H diaphorase (Clostridium kluyveri); assay: Diaphorse counterscreen qHTS: Assay Interference Panel against the NCATS CANVASS Library (AID 1347362); note: 0% is about no effect
Method in brief: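 Clostridium kluyveri diaphorase in PBS + 0.01% Tween-20 preincubated 15 min with compounds. Resazurin and NADH then added for 5 min at room temperature in the dark; resorufin fluorescence read (ex 525, em 598).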

[15] = target: Luciferin 4-monooxygenase (Photinus pyralis) (UniProt P08659); assay: Firefly luciferase counterscreen qHTS: Assay Interference Panel against the NCATS CANVASS Library (AID 1347363); note: 0% is about no effect
Chain of Luciferin 4-monooxygenase (Photinus pyralis) (P08659 whole entry, looked up): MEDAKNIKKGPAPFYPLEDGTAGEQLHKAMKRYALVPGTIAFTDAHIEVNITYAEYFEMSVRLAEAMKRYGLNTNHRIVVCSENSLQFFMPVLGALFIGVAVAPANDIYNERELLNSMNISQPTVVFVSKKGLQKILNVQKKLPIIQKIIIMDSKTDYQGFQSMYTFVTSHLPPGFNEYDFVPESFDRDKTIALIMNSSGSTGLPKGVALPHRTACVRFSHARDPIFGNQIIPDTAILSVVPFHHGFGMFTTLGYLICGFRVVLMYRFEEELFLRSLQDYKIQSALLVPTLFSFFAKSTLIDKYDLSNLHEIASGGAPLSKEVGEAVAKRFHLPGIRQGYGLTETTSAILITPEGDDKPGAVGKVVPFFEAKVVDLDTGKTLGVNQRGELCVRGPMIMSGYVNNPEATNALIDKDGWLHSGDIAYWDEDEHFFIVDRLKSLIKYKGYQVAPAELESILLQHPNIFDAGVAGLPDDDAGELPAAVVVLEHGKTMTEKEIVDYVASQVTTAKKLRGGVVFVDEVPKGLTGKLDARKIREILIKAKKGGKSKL
Method in brief: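 Purified P. pyralis luciferase (0.04 ug/mL, 4x reagent) added to Tris-acetate buffer with 0.013 mM D-luciferin, 0.013 mM ATP and 13.3 mM Mg-acetate; compounds preincubated 15 min, then luminescence read after 5 min, RT.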

[16] = SDT Cancer Cell Toxicity qHTS against the NCATS CANVASS Library (AID 1347365); note: potency is the fitted concentration of half-maximal effect; nearly all actives have a fitted effect of over 60% in size
Method in brief: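 qHTS, SDT dog glioma line, 500 cells/well; cpds 11 pts; 72 hr, 37C, 5% CO2; CellTiterGlo ATP luminescence.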

[17] = KB-3-1 Cancer Cell Toxicity qHTS against the NCATS CANVASS Library (AID 1347366); note: potency is the fitted concentration of half-maximal effect; nearly all actives have a fitted effect of over 75% in size
Method in brief: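 Cytotoxicity toward KB-3-1 cells (500/well, DMEM + 10% FBS) was scored by CellTiter-Glo luminescence following 72 hr exposure at 37C, with bortezomib titrated as control.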

[18] = G06 Cancer Cell Toxicity qHTS against the NCATS CANVASS Library (AID 1347368)
Method in brief: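 Dog G06 glioma line, 500 cells/well; cpds pin-transferred, 11-pt; 72 hr, 37C/5% CO2; CellTiterGlo luminescence (ATP) endpoint.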

[19] = target: Nuclear receptor subfamily 1 group I member 3 (Homo sapiens) (UniProt Q14994); assay: qHTS for Constitutive Androstane Receptor (CAR) Antagonist screened against the NCATS CANVASS Library (AID 1347372); note: potency is the fitted concentration of half-maximal effect
Chain of Nuclear receptor subfamily 1 group I member 3 (Homo sapiens) (Q14994 whole entry, looked up): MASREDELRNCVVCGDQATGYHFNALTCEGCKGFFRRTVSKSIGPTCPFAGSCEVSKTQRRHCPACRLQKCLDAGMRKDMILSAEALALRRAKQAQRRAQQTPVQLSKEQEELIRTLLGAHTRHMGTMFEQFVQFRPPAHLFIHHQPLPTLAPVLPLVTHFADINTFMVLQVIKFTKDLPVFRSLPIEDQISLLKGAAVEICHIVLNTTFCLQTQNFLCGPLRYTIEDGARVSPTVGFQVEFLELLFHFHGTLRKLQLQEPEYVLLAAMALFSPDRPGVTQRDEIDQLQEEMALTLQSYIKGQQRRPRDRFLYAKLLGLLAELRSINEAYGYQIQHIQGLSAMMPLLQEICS
Method in brief: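 HepG2 cells stably carrying hCAR and CYP2B6-2.2kb luciferase reporter, 2500 cells/well, compound with 50 nM CITCO agonist for 24hr at 37C. ONE-Glo luminescence measured CAR activity; CellTiter-Fluor read viability.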

[20] = target: Nuclear receptor subfamily 1 group I member 3 (Homo sapiens) (UniProt Q14994); assay: qHTS for Constitutive Androstane Receptor (CAR) Agonist screened against the NCATS CANVASS Library (AID 1347373);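 note: every well also contained 1.5 µM PK11195 alongside the test compound; 0% is about no effect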
Method in brief: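 HepG2-hCAR-CYP2B6 cells, 2500/well, attached 4hr; cpd + PK11195 1.5uM final; 24hr 37C 5% CO2. CellTiter-Fluor viability read, then ONE-Glo luminescence for CAR activation.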

[21] = qHTS for Hypoxia signaling pathway (HIF-1) antagonists against the NCATS CANVASS Library (AID 1347374)
Method in brief: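 HRE-bla ME-180 cells in medium with 0.5% dialyzed FBS received compounds (11-point series) plus CoCl2 (60 uM addition stock) for 17 hrs at 37C. Beta-lactamase activity read with CCF4 (405 nm ex, 460/530 nm em); CellTiter-Glo viability measured in same wells.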

[22] = Inflammasome Signaling qHTS Counterscreen: IL-1-beta AlphaLISA counterscreen against the NCATS CANVASS Library (AID 1347381);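 note: cell-free check with purified IL-1β in medium and no THP-1 cells; 0% is about no effect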
Method in brief: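 Cell-free interference check: compounds added to medium spiked with 4 pg purified IL-1β. Anti-IL-1β acceptor beads (6 ug/mL) with 0.6 nM biotinylated antibody added for 1 h at RT, then streptavidin donor beads (24 ug/mL) for 30 min in the dark. AlphaLISA read at 680/615 nm.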

[23] = Cytotoxicity qHTS for assessment of Hepg2 cells membrane integrity screened against the NCATS CANVASS Library (AID 1347387)
Method in brief: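 qHTS, 11-pt conc. series, 0.59 nM - 46 uM final; HepG2 2000 cells/well, overnight attachment; 5 hr compound exposure 37C/5% CO2; CytoTox-ONE, 10 min RT; fluorescence ex560/em590 = LDH from damaged membranes.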

[24] = qHTS for Activators of p53 Stress Response Pathway screened against the NCATS CANVASS Library (AID 1347388); note: 0% is about no effect
Method in brief: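 p53RE-bla HCT-116 cells (4000/well) were pre-incubated for 5 h, then treated with compound (11 points) for 16 h at 37C. After 2 h with CCF4, the 460/530 nm ratio gave reporter activation; CellTiter-Glo measured viability.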

[25] = qHTS assay for small molecule disruptors of mitochondrial membrane potential screened against the NCATS CANVASS Library (AID 1347389)
Method in brief: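 HepG2, 2,000 cells/well, attached overnight; compound 1 hr, 37C, 5% CO2; Mito-MPS dye 30 min, 37C; fluorescence 535 nm (monomer) and 590 nm (aggregate); decreased 590/535 ratio = depolarization.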

[26] = Secretion counterscreen for inhibitors of the SERCaMP assay screened against the NCATS CANVASS Library (AID 1347390);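 note: light from luciferase secreted into medium read as a measure of general secretion; % is set by controls: 0 for no effect and ±100 for the full control effect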
Method in brief: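 Natural products are titrated in an 11-point series up to 77 uM onto SH-SY5Y-GLuc STOP cells for 20 h. Secreted reporter activity is measured as coelenterazine-driven luminescence, with Brefeldin A on each plate.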

[27] = qHTS for activators of Nrf2/ARE signaling pathway screened against the NCATS CANVASS Library (AID 1347391); note: 0% is about no effect; nearly all actives have a fitted effect of over 60% in size
Method in brief: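 Plate ARE-bla HepG2 cells at 2000/well and let them settle 5 h. Pin-transfer compounds in DMSO, incubate 16 h at 37C. Load CCF4 for 2 h at room temperature and read blue/green fluorescence.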

[28] = Vero-766 cells viability qHTS against the NCATS CANVASS Library: Counterscreen for Zika virus inhibition assay (AID 1347394)
Method in brief: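 Counterscreen for toxicity: Vero 766 cells exposed 72 h to an 11-point compound series, viability by CellTiter-Glo.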

[29] = qHTS for inhibitors of Wild type Zika virus screened against the NCATS CANVASS Library (AID 1347396); note: potency is the fitted concentration of half-maximal effect
Method in brief: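 Using ATP-based luminescence (CellTiter Glo), this screen scores rescue of Vero 766 cells from wild-type Zika killing at 72 h post-infection. Compounds are tested in a concentration series.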

[30] = target: Glucocorticoid receptor (Homo sapiens) (UniProt P04150); assay: GR-GFP Redistribution (AID 450;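 active = compounds whose dose series gives a full or clear partial fitted curve of increased nuclear translocation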; note: potency is the fitted concentration of half-maximal effect); conditions: U2OS GR-GFP nuclear translocation, laser cytometry, 2 h
Chain of Glucocorticoid receptor (Homo sapiens) (P04150 whole entry, looked up, the tested form may be a part): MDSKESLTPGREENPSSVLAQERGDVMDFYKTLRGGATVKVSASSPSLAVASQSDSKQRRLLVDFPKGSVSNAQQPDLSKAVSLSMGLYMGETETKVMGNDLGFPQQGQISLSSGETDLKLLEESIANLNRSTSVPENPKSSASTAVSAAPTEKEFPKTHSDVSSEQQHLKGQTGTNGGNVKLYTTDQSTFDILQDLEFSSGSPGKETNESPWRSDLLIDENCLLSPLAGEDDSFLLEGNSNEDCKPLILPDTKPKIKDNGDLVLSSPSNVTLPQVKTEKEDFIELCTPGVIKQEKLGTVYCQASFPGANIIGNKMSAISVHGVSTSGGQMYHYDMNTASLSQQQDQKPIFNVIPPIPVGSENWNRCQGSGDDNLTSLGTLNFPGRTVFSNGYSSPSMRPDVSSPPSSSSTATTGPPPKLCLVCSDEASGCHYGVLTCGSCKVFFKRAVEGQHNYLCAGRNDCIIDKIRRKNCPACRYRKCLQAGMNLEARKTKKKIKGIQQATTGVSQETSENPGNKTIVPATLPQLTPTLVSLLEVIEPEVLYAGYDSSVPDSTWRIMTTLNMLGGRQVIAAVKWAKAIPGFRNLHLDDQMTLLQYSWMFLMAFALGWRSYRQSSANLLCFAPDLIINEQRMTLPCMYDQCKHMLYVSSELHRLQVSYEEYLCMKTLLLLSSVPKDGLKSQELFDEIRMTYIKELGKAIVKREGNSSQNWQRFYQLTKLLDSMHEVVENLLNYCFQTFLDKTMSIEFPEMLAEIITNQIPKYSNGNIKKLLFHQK

[31] = target: Glucocorticoid receptor (Homo sapiens) (UniProt P04150); assay: GR-EFC Redistribution (AID 451; calls by dose curve; note: potency is the fitted concentration of half-maximal effect); conditions: CHO-K1 GR-EFC translocation, beta-gal luminescence, 2 h
Method in brief: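 CHO-K1 cells expressing nuclear EA and GR-ED fragments of b-gal; compounds titrated up to 46 uM final, 2 h at 37 C. GR nuclear translocation read as complemented b-gal luminescence after 1 h RT detection.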

[32] = target: Mitogen-activated protein kinase 10 (Mus musculus) (UniProt Q61831); assay: JNK3 AlphaScreen Assay (AID 530; active = well fitted curve in either direction with a large enough effect, not every such curve was filed as active;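 note: kinase came from lysate of stimulated human HepG2 cells; signal reports phosphorylation of biotinylated GST-cJun 1-79 at Ser73 with 10 µM ATP; % is set by controls: 0 for no effect and ±100 for the full control effect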)
Method in brief: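 Pre-activated (IL-1β/TNFα) JNK3 in HepG2 lysates phosphorylates biotin-GST-cJun(1-79), 10 uM ATP; anti-phospho-cJun(Ser73) AlphaScreen read at room temperature, pH 7.6 Tris buffer. Compounds pre-incubated 15 min as titrations.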

[33] = target: 3',5'-cyclic-AMP phosphodiesterase 4B (Homo sapiens) (UniProt Q07343); assay: qHTS Assay for Inhibitors of PDE-IV (AID 607; active = well fitted activation curve with a large enough effect in the main read-out, with a control signal flat, not every such curve was filed as active; note: % of control where 0% means no effect)
Chain of 3',5'-cyclic-AMP phosphodiesterase 4B (Homo sapiens) (Q07343 whole entry, looked up): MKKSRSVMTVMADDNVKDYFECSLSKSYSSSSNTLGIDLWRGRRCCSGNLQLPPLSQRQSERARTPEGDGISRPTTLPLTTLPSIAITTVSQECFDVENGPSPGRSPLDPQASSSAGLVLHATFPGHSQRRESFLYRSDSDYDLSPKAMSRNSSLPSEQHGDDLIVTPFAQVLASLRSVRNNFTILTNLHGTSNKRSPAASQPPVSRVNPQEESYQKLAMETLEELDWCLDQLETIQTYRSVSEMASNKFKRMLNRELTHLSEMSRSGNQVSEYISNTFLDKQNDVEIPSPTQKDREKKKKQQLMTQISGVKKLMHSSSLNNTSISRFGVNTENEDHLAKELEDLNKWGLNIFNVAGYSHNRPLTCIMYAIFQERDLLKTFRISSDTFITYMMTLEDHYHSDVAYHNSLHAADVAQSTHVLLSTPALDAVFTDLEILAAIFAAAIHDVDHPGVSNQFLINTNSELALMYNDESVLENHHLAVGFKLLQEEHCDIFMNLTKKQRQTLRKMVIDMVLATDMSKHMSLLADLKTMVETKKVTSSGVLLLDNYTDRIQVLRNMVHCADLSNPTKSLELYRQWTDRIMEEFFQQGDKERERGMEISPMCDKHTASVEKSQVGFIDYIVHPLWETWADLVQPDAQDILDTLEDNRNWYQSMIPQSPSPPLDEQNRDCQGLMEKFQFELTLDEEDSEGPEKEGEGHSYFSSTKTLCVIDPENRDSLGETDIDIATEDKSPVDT
Method in brief: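 Live HEK293 cells with a modified cyclic nucleotide-gated (CNG) channel report intracellular cAMP via membrane-potential dye fluorescence (ex 535/em 590 nm). Endogenous PDE-IV was targeted. Compounds were tested at up to 22.9 uM final; RO 20-1724 100 uM served as control.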

[34] = qHTS Assay for Lipid Storage Modulators (AID 1519; calls by dose curve; for activity change, negative = inhibition: % is set by controls: 0 for no effect and ±100 for the full control effect); conditions: Drosophila S3 cells, BODIPY lipid droplet/cell ratio, laser cytometry, cells loaded with oleic acid
Method in brief: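 Cells seeded at 5,000 per well were treated with compounds over a concentration series and loaded with oleic acid (400 uM, as added). Lipid droplet fluorescence (488 nm excitation, 500-530 nm channel) was read by laser-scanning cytometry and normalized to 20 uM Triacsin C.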

[35] = target: DNA dC->dU-editing enzyme APOBEC-3G (Homo sapiens) (UniProt Q9HC16); assay: qHTS for inhibitors of Vif-A3G interactions: Validation (AID 588379); note: 0% is about no effect
Chain of DNA dC->dU-editing enzyme APOBEC-3G (Homo sapiens) (Q9HC16 whole entry, looked up): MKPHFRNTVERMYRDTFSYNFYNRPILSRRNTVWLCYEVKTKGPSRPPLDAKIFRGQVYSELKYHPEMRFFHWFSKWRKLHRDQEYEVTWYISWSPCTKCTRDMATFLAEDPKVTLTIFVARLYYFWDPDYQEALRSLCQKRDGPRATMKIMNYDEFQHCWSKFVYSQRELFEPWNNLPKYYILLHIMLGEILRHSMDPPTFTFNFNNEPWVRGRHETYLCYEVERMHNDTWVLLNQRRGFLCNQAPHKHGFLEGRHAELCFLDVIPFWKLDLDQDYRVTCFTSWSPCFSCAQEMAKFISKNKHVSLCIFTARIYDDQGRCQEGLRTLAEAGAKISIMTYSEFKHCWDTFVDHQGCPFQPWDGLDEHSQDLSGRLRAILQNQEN
Method in brief: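 HeLa cells stably expressing Vif and A3G-eYFP, 700 cells/well, incubated overnight at 37 deg C, then exposed to compound overnight at 37 deg C. Inhibition of Vif-mediated degradation read as increased yellow fluorescence (Ex 488/Em 500-530) by laser-scanning cytometry.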

[36] = Primary qHTS for small molecule stabilizers of the endoplasmic reticulum resident proteome: Secreted ER Calcium Modulated Protein (SERCaMP) assay (AID 1508630); note: % is set by controls: 0 for no effect and ±100 for the full control effect
Method in brief: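 GLuc-SERCaMP-expressing SH-SY5Y cells, pretreated 16 h with compound, are challenged with thapsigargin to empty ER calcium stores; after 4 h, coelenterazine is added directly to the medium and luminescence is imaged.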

In the case of `CCCCC[C@@H]1OC(=O)[C@@H](C)N(C)C(=O)[C@H](CCCCC)OC(=O)C(C)N(C)C(=O)[C@H](CCCCC)OC(=O)[C@@H](C)N(C)C(=O)[C@H](CCCCC)OC(=O)C(C)N(C)C1=O` (stereo partly drawn), the Potency [1] is reported as 11 µM (active), the Potency [2] is reported as 8.38 µM (active) and the Potency [3] is reported as 6.68 µM (active). For the same compound, the Potency [4] was 13.3 µM (active), the Potency [5] was 3.34 µM (active) and the Potency [6] was 8.41 µM (active). The Potency [7] was 6.68 µM (active), the Potency [8] was 9.41 µM (active) and the Potency [9] was 7.43 µM (active). The Potency [10] was 16.7 µM (active), the outcome [11] was “inactive” and the Potency [12] was “inactive”. The Potency [13] was “inactive”, the outcome [14] was “inactive” and the outcome [15] was “inactive”. The Potency [16] was 16.6 µM (active), the Potency [17] was 9.35 µM (active) and the Potency [18] was 18.7 µM (active). For the same compound, the Potency [19] was 11.7 µM (active), the outcome [20] was “inactive” and the Potency [21] was 11.8 µM (active). The outcome [22] was “inactive”, the outcome [23] was “inactive” and the Potency [24] was “inactive”. For the same compound, the Potency [25] was 4.17 µM (active), the Potency [26] was “inactive” and the Potency [27] was “inactive”. For the same compound, the Potency [28] was 20.9 µM (active) and the Potency [29] was 11.7 µM (active).
With `Oc1ccc2c3c1O[C@H]1c4[nH]c5c(c4C[C@@]4(O)[C@@H](C2)N(CC2CC2)CC[C@]314)C[C@]1(O)[C@H]2Cc3ccc(O)c4c3[C@@]1(CCN2CC1CC1)[C@@H]5O4` the Potency [30] was > 46 µM (inactive), the Potency [31] was > 46 µM (inactive) and the outcome [32] was “inactive”. For the same compound, the Potency [33] was “inactive”, the activity change, negative = inhibition ([34]; at 57.5 µM (top of the series)) was -0.108% (inactive) and the max response ([34]; measured here: cell count channel max response) was 16.4%. The max response ([34]; measured here: lipid channel max response) was 18.7%, the Potency [35] was “inactive” and the Potency [36] was “inactive”.

From PubChem BioAssay (NCATS)
